Data as given in PubChem BioAssay AID1159580 (chemical genetic matrix, 2015).
Out of some 5,500 compounds screened, about 2,000 (36%) were called active. Inconclusive results (about 18%) are left out. Some of the results follow. Values without a mark were called inactive. No stated cut-off is given here; in the data, active means normalized growth mostly below about 0.91 (no sharp cut-off); inconclusive means no clear call, values can overlap the other calls; inactive means mostly above about 0.92.

Test: chemical genetic growth profiling, strain panel (AID 1159580);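 further: tested at 20 µM; growth read once vehicle control cultures reached saturation at 30 °C; 1 = growth at the plate median or of vehicle wells; lower values mean less growth of the strain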
Settings: growth OD

Cc1cccc(Nc2ccccc2C(=O)O)c1C
normalized growth (S. cerevisiae deletion strains, locus YJR075W, strain HOC1, active compounds read low): 0.937
normalized growth (S. cerevisiae deletion strains, locus YKL009W, strain mrt4, active compounds read low): 0.874 (active)
normalized growth (S. cerevisiae deletion strains, locus YKL068W, active compounds read low): 0.985
normalized growth (S. cerevisiae deletion strains, locus YKL085W, strain MDH1 (second series), active compounds read low): 0.972
normalized growth (S. cerevisiae deletion strains, locus YKL085W, strain MDH1, active compounds read low): 0.972
normalized growth (S. cerevisiae deletion strains, locus YKL160W, strain elf1, active compounds read low): 0.921
normalized growth (S. cerevisiae deletion strains, locus YKL190W, strain CNB1, active compounds read low): 0.908 (active)
normalized growth (S. cerevisiae deletion strains, locus YKR001C, strain vps1, active compounds read low): 0.676 (active)
normalized growth (S. cerevisiae deletion strains, locus YKR026C, strain gcn3, active compounds read low): 0.877 (active)
normalized growth (S. cerevisiae deletion strains, locus YKR091W, strain srl3, active compounds read low): 0.909 (active)
normalized growth (S. cerevisiae deletion strains, locus YLL001W, strain dnm1, active compounds read low): 0.914
normalized growth (S. cerevisiae deletion strains, locus YLL026W, active compounds read low): 0.952
normalized growth (S. cerevisiae deletion strains, locus YLL041C, strain sdh2, active compounds read low): 0.901 (active)
normalized growth (S. cerevisiae deletion strains, locus YLR027C, strain aat2, active compounds read low): 0.936
normalized growth (S. cerevisiae deletion strains, locus YLR039C, strain RIC1, active compounds read low): 0.597 (active)
normalized growth (S. cerevisiae deletion strains, locus YLR058C, strain SHM2, active compounds read low): 0.906
normalized growth (S. cerevisiae deletion strains, locus YLR102C, strain apc9, active compounds read low): 0.876 (active)
normalized growth (S. cerevisiae deletion strains, locus YLR113W, strain HOG1, active compounds read low): 0.903
normalized growth (S. cerevisiae deletion strains, locus YLR221C, strain rsa3, active compounds read low): 0.925
normalized growth (S. cerevisiae deletion strains, locus YLR258W, strain gsy2, active compounds read low): 0.924
normalized growth (S. cerevisiae deletion strains, locus YLR262C, strain YPT6 (second series), active compounds read low): 0.749 (active)
normalized growth (S. cerevisiae deletion strains, locus YLR262C, strain YPT6, active compounds read low): 0.683
normalized growth (S. cerevisiae deletion strains, locus YLR268W, strain sec22, active compounds read low): 0.869 (active)
normalized growth (S. cerevisiae deletion strains, locus YLR320W, strain mms22, active compounds read low): 0.894
normalized growth (S. cerevisiae deletion strains, locus YLR330W, strain CHS5, active compounds read low): 0.87 (active)
normalized growth (S. cerevisiae deletion strains, locus YLR342W, strain FKS1 (second series), active compounds read low): 0.756 (active)
normalized growth (S. cerevisiae deletion strains, locus YLR342W, strain FKS1, active compounds read low): 0.897 (active)
normalized growth (S. cerevisiae deletion strains, locus YLR357W, strain rsc2, active compounds read low): 0.979
normalized growth (S. cerevisiae deletion strains, locus YLR370C, strain arc18, active compounds read low): 0.913
normalized growth (S. cerevisiae deletion strains, locus YLR371W, strain rom2, active compounds read low): 0.858 (active)
normalized growth (S. cerevisiae deletion strains, locus YLR384C, strain iki3, active compounds read low): 0.894 (active)
normalized growth (S. cerevisiae deletion strains, locus YLR418C, strain cdc73, active compounds read low): 0.775 (active)
normalized growth (S. cerevisiae deletion strains, locus YML016C, strain PPZ1, active compounds read low): 0.886 (active)
normalized growth (S. cerevisiae deletion strains, locus YML032C, strain rad52, active compounds read low): 0.891 (active)
normalized growth (S. cerevisiae deletion strains, locus YML120C, strain ndi1, active compounds read low): 0.922
normalized growth (S. cerevisiae deletion strains, locus YML124C, strain tub3, active compounds read low): 0.843 (active)
normalized growth (S. cerevisiae deletion strains, locus YMR058W, strain fet3, active compounds read low): 0.918
normalized growth (S. cerevisiae deletion strains, locus YMR078C, strain ctf18, active compounds read low): 0.838 (active)
normalized growth (S. cerevisiae deletion strains, locus YMR125W, strain sto1, active compounds read low): 0.955
normalized growth (S. cerevisiae deletion strains, locus YMR129W, active compounds read low): 0.908 (active)
normalized growth (S. cerevisiae deletion strains, locus YMR205C, strain PFK2, active compounds read low): 0.919
normalized growth (S. cerevisiae deletion strains, locus YMR223W, strain ubp8, active compounds read low): 0.869 (active)
normalized growth (S. cerevisiae deletion strains, locus YMR231W, strain pep5, active compounds read low): 0.9 (active)
normalized growth (S. cerevisiae deletion strains, locus YMR263W, strain SAP30, active compounds read low): 0.891
normalized growth (S. cerevisiae deletion strains, locus YMR307W, strain GAS1, active compounds read low): 0.672
normalized growth (S. cerevisiae deletion strains, locus YNL067W, strain RPL9B, active compounds read low): 0.926
normalized growth (S. cerevisiae deletion strains, locus YNL071W, strain lat1, active compounds read low): 0.897 (active)
normalized growth (S. cerevisiae deletion strains, locus YNL128W, strain TEP1, active compounds read low): 0.988
normalized growth (S. cerevisiae deletion strains, locus YNL153C, strain GIM3, active compounds read low): 0.933
normalized growth (S. cerevisiae deletion strains, locus YNL183C, strain NPR1, active compounds read low): 0.805 (active)
normalized growth (S. cerevisiae deletion strains, locus YNL209W, strain ssb2, active compounds read low): 0.939
normalized growth (S. cerevisiae deletion strains, locus YNL233W, strain BNI4, active compounds read low): 0.927
normalized growth (S. cerevisiae deletion strains, locus YNL248C, strain rpa49, active compounds read low): 0.971
normalized growth (S. cerevisiae deletion strains, locus YNL250W, strain rad50, active compounds read low): 0.988
normalized growth (S. cerevisiae deletion strains, locus YNL271C, strain bni1, active compounds read low): 0.941
normalized growth (S. cerevisiae deletion strains, locus YNL298W, strain CLA4, active compounds read low): 0.844 (active)
normalized growth (S. cerevisiae deletion strains, locus YNL307C, strain MCK1, active compounds read low): 0.626 (active)
normalized growth (S. cerevisiae deletion strains, locus YNL322C, strain KRE1 (second series), active compounds read low): 0.898 (active)
normalized growth (S. cerevisiae deletion strains, locus YNL322C, strain KRE1, active compounds read low): 0.912 (active)
normalized growth (S. cerevisiae deletion strains, locus YNR049C, strain mso1, active compounds read low): 0.912 (active)
normalized growth (S. cerevisiae deletion strains, locus YNR052C, strain pop2, active compounds read low): 0.878 (active)
normalized growth (S. cerevisiae deletion strains, locus YOL006C, strain TOP1, active compounds read low): 0.884
normalized growth (S. cerevisiae deletion strains, locus YOL012C, strain htz1): 1.12
normalized growth (S. cerevisiae deletion strains, locus YOL147C, strain pex11, active compounds read low): 0.87 (active)
normalized growth (S. cerevisiae deletion strains, locus YOR001W, strain rrp6, active compounds read low): 0.938
normalized growth (S. cerevisiae deletion strains, locus YOR061W, strain CKA2, active compounds read low): 0.894
normalized growth (S. cerevisiae deletion strains, locus YOR069W, strain VPS5, active compounds read low): 0.893 (active)
normalized growth (S. cerevisiae deletion strains, locus YOR070C, strain gyp1, active compounds read low): 0.928
normalized growth (S. cerevisiae deletion strains, locus YOR080W, strain dia2, active compounds read low): 0.941
normalized growth (S. cerevisiae deletion strains, locus YOR083W, strain WHI5, active compounds read low): 0.921
normalized growth (S. cerevisiae deletion strains, locus YOR106W, strain vam3, active compounds read low): 0.94
normalized growth (S. cerevisiae deletion strains, locus YOR136W, strain idh2, active compounds read low): 0.958
normalized growth (S. cerevisiae deletion strains, locus YOR144C, strain elg1, active compounds read low): 0.86 (active)
normalized growth (S. cerevisiae deletion strains, locus YOR184W, strain ser1, active compounds read low): 0.724 (active)
normalized growth (S. cerevisiae deletion strains, locus YOR231W, strain MKK1, active compounds read low): 0.919
normalized growth (S. cerevisiae deletion strains, locus YOR265W, strain rbl2, active compounds read low): 0.908 (active)
normalized growth (S. cerevisiae deletion strains, locus YOR270C, strain vph1, active compounds read low): 0.868
normalized growth (S. cerevisiae deletion strains, locus YOR290C, strain snf2, active compounds read low): 0.919
normalized growth (S. cerevisiae deletion strains, locus YOR316C, strain cot1, active compounds read low): 0.874 (active)
normalized growth (S. cerevisiae deletion strains, locus YPL051W, strain arl3, active compounds read low): 0.906 (active)
normalized growth (S. cerevisiae deletion strains, locus YPL055C, strain LGE1, active compounds read low): 0.881
normalized growth (S. cerevisiae deletion strains, locus YPL078C, strain atp4, active compounds read low): 0.893
normalized growth (S. cerevisiae deletion strains, locus YPL106C, strain sse1, active compounds read low): 1.05
normalized growth (S. cerevisiae deletion strains, locus YPL240C, strain hsp82, active compounds read low): 0.915 (active)
normalized growth (S. cerevisiae deletion strains, locus YPL241C, strain CIN2, active compounds read low): 0.902 (active)
normalized growth (S. cerevisiae deletion strains, locus YPL256C, strain CLN2, active compounds read low): 0.874
normalized growth (S. cerevisiae deletion strains, locus YPR119W, strain clb2, active compounds read low): 0.856 (active)
normalized growth (S. cerevisiae deletion strains, locus YPR141C, strain kar3, active compounds read low): 0.981
normalized growth (S. cerevisiae deletion strains, locus YPR163C, strain tif3, active compounds read low): 0.893 (active)
normalized growth (S. cerevisiae deletion strains, locus YPR167C, strain met16, active compounds read low): 0.87 (active)
normalized growth (S. cerevisiae deletion strains, strain wtn01, active compounds read low): 0.911
normalized growth (S. cerevisiae strains, strain wild type, active compounds read low): 0.937
